This is a sample that favours compounds with a hit; in the whole collection about 1% have one here.
Sa RN4220 lethal: kills Staphylococcus aureus RN4220; S. aureus RN4220 growth, OD600, 16 h; inhibition, % (no concentration beside the values); 330,000 tested, 0.33% active; AID 1259311; in the data active means inhibition above about 85%;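 further: plate controls were untreated cells for no effect and reference antibiotic for full effect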
PriA SSB inh: inhibitors of Klebsiella pneumoniae PriA binding to SSB C-terminal tail; AlphaScreen SSBct-PriA binding, biotinylated peptide; inhibition, % at 33 µM; 430,000 tested, 0.6% active; AID 1272365; in the data active means inhibition mostly above about 37%, no sharp cut-off; inactive means mostly below about 20%;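 further: plate controls were negative control peptide for no effect and reference peptide for full effect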
Sa ugtP lethal: compounds lethal to S. aureus RN4220 ugtP deletion mutant; 330,000 tested, 0.54% active; OD600 growth, 16 h; growth inhibition, % (concentration not given with the values); in the data active means growth inhibition above about 68%;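 further: plate controls were untreated wells for no effect and antibiotic for full effect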
Mtb bLac sens: beta-lactam sensitization of Mtb H37Rv | 330,000 tested, 0.27% active | inhibition, % at 25 µM | M. tuberculosis H37Rv growth with meropenem, percent inhibition | AID 434955; call rule not given here;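 further: growth measured after seven days incubation then overnight dye step; 0% = bacteria only wells and 100% = bacteria with antibiotic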
Mtb hypoxia rep: inhibitors of hypoxia-regulated fluorescent reporter in Mycobacterium tuberculosis; AID 1159583; M. tuberculosis hypoxia-regulated fluorescent reporter, fluorescence; 300,000 tested, 0.1% active; fluorescence inhibition, % (no concentration beside the values); in the data active means fluorescence inhibition mostly above about 23%, no sharp cut-off; inactive means mostly below about 17%
The depositor's hits bear a star; ? = inconclusive; . = not tested or not shown; ! = not active in a repeat.

SMILES	Sa RN4220 lethal	PriA SSB inh	Sa ugtP lethal	Mtb bLac sens	Mtb hypoxia rep
O=c1c(Cl)nc2cc(Cl)ccc2n1CCNc1ncc(C(F)(F)F)cc1Cl	33	-1	96*	100	.
Cc1nc(-c2ccco2)sc1CNC(=O)Nc1cccs1	.	5	.	.	.
Cn1c(-c2ccc(C#N)cc2)c(C#Cc2ccccc2)c2ccccc21	.	-26	.	.	.
Oc1ccc(Nc2nc(-c3ccccc3)nc3ccccc23)cc1	-7	-5	15	16	5
O=C(CN1CCN(Cc2nc(-c3ccco3)cs2)CC1)NCc1ccco1	.	10	.	.	.
COc1cc(C(=O)Nc2ccc(OC)c(Cl)c2)ncn1	.	-4	.	.	.
COC1(CNS(=O)(=O)c2cccc(C(F)(F)F)c2)Cc2ccccc2C1	.	-18	.	.	.
O=C(Nc1ccc([N+](=O)[O-])cc1)Nc1ccc(OC(F)F)c(Cl)c1	99*	-5	100*	100	-6
Cn1c(C(=O)c2ccccc2[N+](=O)[O-])nc2ccccc21	3	39*!	8	11	2
O=C(O)c1ccccc1N=Nc1c(O)[nH]c(=O)[nH]c1=O	5	-5	2	-10	7
COC1C=CO[C@@]2(C)Oc3c(C)c(O)c4c(O)c(c5c(nc6cc(C)ccn65)c4c3C2=O)NC(=O)C(C)=CC=CC(C)C(O)C(C)C(O)C(C)C(OC(C)=O)C1C (stereo not given in full)	99*	.	99*	.	.
CCOc1ccc(NS(=O)(=O)c2ccc(NC(=S)NC(=O)CC(C)C)cc2)cc1	0	0	87*	76	.
COCC(=O)N1CCCc2ccc(NS(=O)(=O)CCc3ccccc3)cc21	.	8	.	.	.
CC1(c2ccccc2)CC(C)(C)N2C(=O)C(=C3SC(=S)NC3=O)c3cccc1c32 (stereo not given)	100*	.	100*	.	5
Cn1cc(NC(=O)Nc2ccc(OC(F)(F)F)cc2)c2ccccc21	.	-1	.	.	.
COc1ccc(NC(=S)N=C(Nc2ccc(C)cc2)c2ccccc2)cc1	.	46*	.	.	.
CC1(C)COc2ccc(NC(=O)c3cccs3)cc2NC1=O	.	25	.	.	.
Cc1cccc(C(=O)NC(=S)Nc2ccc(N3CCOCC3)cc2)c1	2	15	87*	1	-4
CCCS(=O)(=O)Nc1ccc2c(c1)N(C(=O)[C@@H]1CCCO1)CC2	.	0	.	.	.
CN(N=Cc1ccccc1Cl)c1ncc(Cl)cc1C(F)(F)F	-5	.	85*	.	5
Cc1c(C2C(C#N)=C(N)N(c3ccccc3C#N)C3=C2C(=O)CCC3)cnn1C (stereo not given)	7	38*	11	1	14
COC(=O)c1ccc(C(=O)N2CCCC[C@H](c3ccc(Cl)cc3)C2)cc1	.	4	.	.	.
O=C(Nc1nnc(-c2ccccc2Cl)o1)c1ccc(S(=O)(=O)N2CCCCCC2)cc1	100*	0	96*	95	-5
COc1ccc(C(=O)Nc2cc(C)nn2-c2nc3c(cnn3-c3ccc(F)cc3)c(=O)[nH]2)cc1OC	.	53*	.	.	.
CC(=O)c1cccc(NC(=O)c2coc(NC(=O)c3cc(C)oc3C)n2)c1	.	3	.	.	.
SMILES	Sa RN4220 lethal	PriA SSB inh	Sa ugtP lethal	Mtb bLac sens	Mtb hypoxia rep
CC(C)(C)NC(=O)Cn1cnc2c(cnn2C2CCS(=O)(=O)C2)c1=O (stereo not given)	.	-4	.	.	.
CCOC(=O)c1c(-c2ccc(Cl)cc2)csc1NC(=O)CSc1nc2c(c(CC)c1C#N)C(=O)CC(C)(C)C2	.	-12	.	.	.
Oc1ccccc1-c1nc2c3ccccc3c3ccccc3c2[nH]1	100*	-13	98*	16	3
CC1CCC(C(C)C)C(OC(=O)Cn2c(-c3ccc(Cl)cc3)[n+](C)c3ccccc32)C1 (stereo not given)	100*	-1	100*	100	.
Cc1ccc(-n2c(-c3ccc(Br)cc3)c[n+]3c2CCc2ccc4cccnc4c2-3)cc1	99*	38	90	99	.
N#Cc1nc(-c2ccc(F)cc2)oc1N1CCCCCC1	.	112*	.	.	.
O=C(c1cccs1)N1CCc2ccc(NS(=O)(=O)c3ccc(F)c(Cl)c3)cc21	.	-1	.	.	.
COc1ccccc1OCC(=O)NC[C@H]1CCCN1c1ccccc1	.	21	.	.	.
Cn1cnc(S(=O)(=O)NC[C@@](O)(c2cccs2)C2CC2)c1	.	-6	.	.	.
CCC(COC)Oc1cc(NCc2ccccc2)c2ncn(C(C)C)c2c1 (stereo not given)	8	63*	-8	10	6
CCOC(CNC(=O)c1ccc(N2CCc3ccccc32)c([N+](=O)[O-])c1)OCC	4	63*	-6	-2	8
Cn1ccnc1SCC1CCN(C(=O)c2cccs2)CC1	.	35*	.	.	.
Cc1nn(-c2ccc([N+](=O)[O-])cc2)c2c1C(c1ccc(OC(F)F)cc1)N1C(=N2)C(=O)Nc2ccccc21 (stereo not given)	.	-19	.	75	.
O=C(C[C@H](Sc1cccc2cccnc12)c1ccc(OC(F)F)cc1)c1ccco1	.	83*	.	.	.
CCCCCC(=O)NC(=S)Nc1ccc(NC(=O)c2ccco2)cc1	2	1	88*	89	.
CC(=O)N1CCC(CN2CCOCC2)CC1	.	2	.	.	.
C[C@@H](C(=O)NCc1ccco1)N1C(=O)N2CCc3c([nH]c4ccccc34)[C@@]2(C)C1=O	6	47*	13	1	.
Cc1noc(C)c1CCC(=O)NCCn1nc(-c2ccccn2)n(C)c1=O	.	-12	.	.	.
Cc1nc(-c2cccnc2)sc1-c1ccc(SCC(=O)NCc2ccccc2)nn1	.	-1	.	.	.
CN(C)c1ccc(/C=C(\NC(=O)c2ccccc2)C(=O)NCCCn2ccnc2)cc1	5	39*	-2	4	1
O=C(Nc1nnc(-c2ccc(F)cc2)o1)c1cc(Cl)sc1Cl	100*	1	99*	95	6
Cc1cn2c(CCC(=O)Nc3nc(C)c(C(=O)N(C)C)s3)csc2n1	.	-5	.	.	.
Cc1csc(NN=Cc2ccccn2)n1	10	58*	-7	.	4
COc1ccc(C)cc1NC(=O)c1nnn(Cc2cccc(C(F)(F)F)c2)c1N	-3	-9	98*	2	11
CN(C1CC1)S(=O)(=O)c1ccc(C(=O)Nc2nnc(Cc3cccs3)o2)cc1	.	74*	.	.	.
SMILES	Sa RN4220 lethal	PriA SSB inh	Sa ugtP lethal	Mtb bLac sens	Mtb hypoxia rep
Cc1ccnc2c1ccc1ccccc12	5	-3	15	-3	-5
COc1cccc(-c2nnc(NC(=O)c3ccccc3Br)o2)c1	9	-15	11	90	5
O=C(c1ccc(CS(=O)Cc2ccc(Cl)cc2)o1)N1CCN(c2cccc(Cl)c2)CC1 (stereo not given)	-8	8	93*	59	0
Cc1nc(SCC(=O)NCc2ccc3c(c2)OCO3)nc(C)c1C	5	10	10	3	23*
CC1(C)C(/C=C/C=C/C=C/C=C2\N(CCCCS(=O)(=O)O)c3ccc4ccccc4c3C2(C)C)=[N+](CCCCS(=O)(=O)[O-])c2ccc3ccccc3c21	.	75*	.	19	.
CCCN1CCCc2cc(CCNS(=O)(=O)c3ccc(OC)cc3)ccc21	.	62*	.	.	.
CCCCC1NC(=S)N(C2CCCCC2)C1=O (stereo not given)	5	-15	89*	6	2
CCN(CCNS(=O)(=O)c1ccc2[nH]c(=O)sc2c1)c1ccccc1	-14	16	99*	0	6

Compound activity (PubChem)
